Bioassay records (PubChem)
CDC25B-CDK2 inh: human CDC25B-CDK2/CyclinA binding inhibition | HTRF CDC25B-CDK2/CyclinA binding, anti-His/anti-Flag; hits give high values | hit rate 0.72% among 94,000 | AID 1259370 | P30305+P24941 | z-score (concentration not given with the values); in the data active = z-score above about 3.2
TAR Tat displ: HIV-1 TAR-Tat binding disruption; HIV-1 TAR RNA, Tat peptide displacement FRET; hits give high values; z-score (test concentration not listed); hit rate 0.6% among 100,000; AID 1259389; active = z-score of 3 or more in at least 2 runs
Active calls of the source: *; . = no result shown. The list is not random: actives were taken first. Their share in the collection is about 0.9%.

SMILES	CDC25B-CDK2 inh	TAR Tat displ
C=CCOc1ccc(CNc2ccc3[nH]c(=O)[nH]c3c2)cc1OC	1.2	-0.17
Cc1ccc2c(c1)c1c(n2CC(O)CNCc2ccco2)C(=O)CCC1 (stereo not given)	-1.8	.
CC(C)CCn1cnc2c(oc3nc4c(cc32)CCCC4)c1=O	.	0.5
CC1CCCCC1NC(=O)C1(C)Cn2c(cc3occc32)C(=O)N1CCN1CCOCC1 (stereo not given)	.	6.6
Nc1ccc(-c2nc3cc(N)c(Cl)cc3[nH]2)cc1	-6.2	5.5*
CCNC(=O)c1c(NC(=O)c2cc(=O)c3cc(C)c(C)cc3o2)sc2c1CCCC2	-0.95	-0.16
CCOc1nc(-c2ccccc2)nc(C)c1Cc1ccccc1	-0.93	1.9
O=C1CCCc2cc(S(=O)(=O)N3CCCC(C(=O)N4CCOCC4)C3)ccc2N1 (stereo not given)	.	1.7
O=C1c2ccccc2-c2onc3c(N4CCOCC4)cc(Nc4ccc(F)cc4)c1c23	13*	1.1
CCn1cc(C(=O)N2CCc3ccccc32)c(=O)c2cc(S(=O)(=O)N3CC(C)CC(C)C3)ccc21 (stereo not given)	-0.41	1.9
O=c1[nH]c(=O)n(C2C[C@@H](O)[C@@H](CO)O2)cc1F (stereo not given in full)	.	2.2
COc1ccc(S(=O)(=O)N2CCc3cc4cc(C)ccc4nc32)cc1	-1.8	-2.6
CCOC(=O)c1ccc(NC2=C(N3CCCCC3)C(=O)c3ccccc3C2=O)cc1	17*	.
O=c1cc2cc(O)[nH]c(=O)c2c(O)[nH]1	19*	.
CCN(CC)C(=O)Nc1ccc2snnc2c1	9.1*	1.1
COCCCNc1nc(-c2cccnc2)nc2ccccc12	-2.3	0.74
COc1cc(NC(=S)NN)cc(C(F)(F)F)c1	-0.96	.
Nc1ccc(-c2nc3cc4sc(-c5ccc(N)cc5)nc4cc3s2)cc1	4.5*	35*
COc1ccc2c(c1)C=C(C(=O)Nc1ccc(Br)cc1)C=CO2	-1.9	-0.75
Cc1cc2cc(CCNC(=O)c3cccs3)c(=O)[nH]c2cc1C	-1.2	.
O=c1[nH]n(CCO)c(=O)c2cccnc12	-1.7	.
O=C1C(c2ccccc2)=C(Nc2ccc(F)cc2)c2ccccc21	-1	0.45
Cc1cc(-n2nnc3ccccc32)nc(C)n1	-1.2	14*
CCc1cc2c3c([nH]c2cc1S(=O)(=O)Nc1ccc(Cl)cc1F)CCCC3=O	.	4.3*
CC(O)c1nc2ccc(-c3ccc4nc(C(C)O)[nH]c4c3)cc2[nH]1 (stereo not given)	6.8*	-0.52
SMILES	CDC25B-CDK2 inh	TAR Tat displ
Cc1nn(C)c(C)c1CNS(=O)(=O)c1ccccc1Cl	.	-0.95
Oc1ccc2ccccc2c1C1Nc2cccc3cccc(c23)N1	-1	15*
O=C(Cn1cnc(S(=O)(=O)N2CCOCC2)c1)Nc1nccs1	.	-1.1
Cc1cc(C)c2c(=O)c3c(oc2c1)C(=O)N(CCO)C3c1cccc(O)c1 (stereo not given)	0.16	-0.77
CCOc1ccc2nc(NC(=O)Nc3cc(Cl)c(OC)cc3OC)sc2c1	-2.3	1.3
COc1cc(OC)c(NC(=O)C(C)Sc2nnc(-c3ccoc3C)o2)cc1Cl (stereo not given)	-0.34	1.7
O=C(CCc1nc2sc3c(c2c(=O)[nH]1)CCCCC3)N1CCN(Cc2ccc3c(c2)OCO3)CC1	.	10*
O=C(Cc1cccs1)Nc1ccc2[nH]c(=O)[nH]c2c1	.	1.2
COCC1=CC2CC(C1)C[B-]1(C2)Oc2cccc3ccc[n+]1c23 (stereo not given)	5.2*	.
O=C(COC(=O)c1ccco1)c1ccc(Cl)cc1	-0.66	.
CC(=O)Oc1cc(OC(C)=O)c2c(c1)O[C@H](c1ccc(OC(C)=O)c(OC(C)=O)c1)[C@@H](OC(C)=O)C2	.	0.8
Cc1ccnc(Nc2nc(-c3ccc(O)cc3)cs2)c1	0.67	0.86
CN(C)CCNC(=O)c1ccc(NC2=NC3CS(=O)(=O)CC3S2)cc1 (stereo not given)	.	2.1
O=c1[nH]c2ccc(Nc3cc(N4CCOCC4)ncn3)cc2[nH]1	8.2*	0.27
Cc1ccccc1C(=O)NC(Nn1cnnc1)(C(F)(F)F)C(F)(F)F	-0.28	.
Cc1ccc(-n2cc3c(=O)[nH]cnc3n2)cc1	0.28	3.7
CC1CC(C)CN(C(=O)CSC2=Nc3ccccc3C3=NC(Cc4c[nH]c5ccccc45)C(=O)N23)C1 (stereo not given)	.	5.4*
Cc1ccc(Cc2nnc(-c3ccc(N)cc3Cl)o2)cc1	.	-0.34
NC(N)=NCCS(=O)(=O)O	-0.73	.
Cc1cc2nnc(-c3ccc(C(F)(F)F)cc3)n2[nH]1	-1.6	.
Cc1nc2cc(Nc3nnc(-c4ccc(Cl)cc4)c4ccccc34)ccc2n1C	14*	.
COc1ccccc1N1CSC2=C(C#N)C(c3ccccc3)CC(=O)N2C1 (stereo not given)	4.9*	-2.2
CCC(C)(C)NS(=O)(=O)c1ccc2c(c1)NC(=O)CCS2	.	0.48
Nc1nonc1C(=O)NCCNC(=O)c1ccc(Br)cc1	-3.6	-0.27
